# Bioassay records (PubChem)
# Hits are enriched below; roughly 32% of the tested compounds scored in any of these assays.
# CYP2C19 act: human CYP2C19 activators, primary screen, biochemical, luminescence. recombinant CYP2C19, luciferin-H EGE luminescence; stronger effect = higher value; 0 = fully inhibited enzyme, 1 = untreated enzyme. activation factor at 5 µM. 96,000 tested, under 10 active;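 active = activation factor of at least 2 at 5 µM in the primary screen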;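 also: 0 = wells with 2.5 mM tranylcypromine and 1 = vehicle-only wells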
# Target sequence (P33261 whole entry, looked up): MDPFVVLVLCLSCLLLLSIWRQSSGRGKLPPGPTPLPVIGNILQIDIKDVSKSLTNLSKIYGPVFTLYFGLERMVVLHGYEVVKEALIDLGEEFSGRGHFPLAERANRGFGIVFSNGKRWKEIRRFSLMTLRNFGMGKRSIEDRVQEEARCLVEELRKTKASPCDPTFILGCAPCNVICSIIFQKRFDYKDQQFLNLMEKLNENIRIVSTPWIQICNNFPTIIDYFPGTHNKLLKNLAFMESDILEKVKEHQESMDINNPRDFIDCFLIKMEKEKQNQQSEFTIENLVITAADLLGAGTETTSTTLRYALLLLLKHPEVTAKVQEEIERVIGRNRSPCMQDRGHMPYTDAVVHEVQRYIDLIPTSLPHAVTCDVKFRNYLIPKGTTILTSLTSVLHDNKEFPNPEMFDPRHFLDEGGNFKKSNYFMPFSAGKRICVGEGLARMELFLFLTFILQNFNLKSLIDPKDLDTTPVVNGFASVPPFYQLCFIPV
# PostGolgi ctrl: growth inhibition of yeast control strain, primary screen, counter-screen for post-Golgi transport modulator project. 5% of 98,000 active. inhibition, % at 10 µM. efflux-deficient yeast background strain, growth absorbance A615, 16 h
# PostGolgi yeast: phenotypic screen on post-Golgi transport, primary screen. post-Golgi transport phenotypic cell assay. inhibition, % at 10 µM. 0.9% of 98,000 active. AID 739, 2007;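 also: yeast cells grown in 1536-well plates; yeast grown about 18 h at 30C before absorbance read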
# CYP2C9 act: human CYP2C9 activators, primary screen, biochemical, luminescence. Cytochrome P450 2C9 (Homo sapiens), P11712. recombinant CYP2C9, luciferin-H conversion; stronger effect = higher value; factor 1 = untreated enzyme, 0 = blocked. activation factor at 5 µM. 1.4% of 96,000 active. AID 1024, 2008;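 active = activation factor of 2 or more for CYP2C9 at a 5 µM dose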;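 also: 0 = sulfaphenazole-blocked wells and 1 = vehicle-only wells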
# CYP2C19 inhib: blockers of cytochrome P450 2C19 activity – biochemical, luminescence, ADME assay, primary screen; P33261; AID 778, 2007; CYP2C19 Supersomes, luciferin-H EGE luminescence, 30 min; inhibition, % at 5 µM; 21% of 96,000 active;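 active = CYP2C19 inhibition above a set limit at 5 µM in the primary screen, cut at about 50% in these data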;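 also: plate controls were negative control wells for no effect and 2.5 mM tranylcypromine positive control for full effect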
# CYP2C9 inh: blockers of cytochrome P450 2C9 activity – biochemical, luminescence, ADME assay, primary screen; CYP2C9 Supersomes, luciferin-H conversion; inhibition, % at 5 µM; P11712; 20% of 96,000 active;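 active = blocking of liver enzyme CYP2C9 beyond about 50% at 5 µM, limit read from the data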
# * hit, by the source's call; / = no result given. Rule as the data show it, unless noted: active = inhibition above about 30%; inactive = the rest.
SMILES,CYP2C19 act,PostGolgi ctrl,PostGolgi yeast,CYP2C9 act,CYP2C19 inhib,CYP2C9 inh
Cc1ccccc1OCC(O)Cn1c(NCc2ccco2)nc2c1c(=O)[nH]c(=O)n2C (configuration not stated),0.7,5,-6,0.8,26,17
COc1ccc(/C(O)=C2\C(=O)C(=O)N(CCCN(C)C)C2c2ccccc2F)cc1Cl (configuration not stated),0.9,/,/,0.7,8,26
CCN(CC)C(=O)C(=O)N/N=C/c1cccc(Br)c1,1,10,-1,0.9,2,6
COc1cccc(C(=O)C2CN(c3ccccc3)CC2c2ccc(Cl)cc2)c1 (configuration not stated),1,6,8,0.8,4,22
CC1(C)CC(=O)C2=C(C1)c1c(ccc3ccccc13)NC2c1ccc(Br)o1 (configuration not stated),0.3,69*,14,0,75*,96*
CNC(=O)c1ccccc1NC(=O)c1ccc(C)c(S(=O)(=O)N2CCCCC2)c1,0.3,14,-2,0.4,70*,62*
C#CCN1C(=O)C(O)(CC(=O)c2ccc3c(c2)OCCO3)c2ccccc21 (configuration not stated),0.2,-4,-6,0.8,77*,19
O=C(O)c1ccc2c(c1)C(=O)N(C(Cc1ccc(O)cc1)C(=O)O)C2=O (configuration not stated),1,17,-9,1,2,-4
COCCn1c(-c2ccc(OC)cc2)cnc1SCC(=O)Nc1cccc2ccccc12,0.3,28,7,0.3,67*,72*
Cc1c(CNC(=O)c2nn3c(c2Cl)NC(c2ccccc2)CC3C(F)(F)F)cnn1C (configuration not stated),0.7,6,16,0.6,33,44
CCCCn1c(SCC(=O)NCc2ccccc2)nc2ccc(N3CCOCC3)cc2c1=O,0.7,35*,-5,0.3,34,74*
CC(C)CC(=O)NC(NCC1CCCO1)C(Cl)(Cl)Cl (configuration not stated),0.4,-4,1,0.7,57*,32
CN(C)c1ccc(NC(=O)CC2NCCNC2=O)cc1 (configuration not stated),1.2,23,-8,1.1,-16,-12
Cc1cccc(Cn2c(N3CCc4ccccc4C3)nc3c2c(=O)[nH]c(=O)n3C)c1,0.9,10,2,0.7,14,32
O=C(C1CCC1)N1CCc2cc(S(=O)(=O)NCCN3CCN(c4ccccc4F)CC3)ccc21,0.5,38*,-1,0.4,48,59*
COc1ccc(-c2ccc(SCC(=O)NCc3ccco3)nn2)cc1OC,0.7,-10,-6,0.7,29,32
CCOC(=O)C1=C(C)NC(=O)NC1c1ccccc1OCc1c(F)cccc1Cl (configuration not stated),0.8,6,5,0.3,21,70*
CCOC(=O)C(C)Oc1ccc(C2NC(=O)NC(C)=C2C(=O)Nc2ccccc2C)cc1 (configuration not stated),0.8,7,-1,0.8,20,21
CN1CCC(OC(=O)C23CCC(C)(C(=O)O2)C3(C)C)CC1 (configuration not stated),1.2,9,-1,0.5,-20,49
O=C(CSc1nnc(CNC(=O)c2ccccc2F)o1)Nc1ccc2c(c1)OCCO2,0.9,1,1,0.8,8,18
CCOc1cc(C)nc(N2CCC(C(=O)Nc3ccccc3OCC)CC2)n1,0.7,0,-5,0.8,34,24
O=C1C(=O)N(CCCn2ccnc2)C(c2ccccn2)/C1=C(/O)c1ccccc1 (configuration not stated),0.9,/,/,0.5,8,49
Cc1nn(C(=O)c2ccccc2)c2c1C(=O)CC(C)(C)C2,0.2,6,-7,0.3,80*,69*
Cc1ccc(NC(=O)CN2CCC(C(=O)c3ccc4c(c3)OCCO4)CC2)cc1,0.2,1,-3,0.5,85*,49
Cc1nc2ccccn2c1P(=Nc1ccccc1)(N(C)C)N(C)C,1,-1,-2,0.9,4,15
SMILES,CYP2C19 act,PostGolgi ctrl,PostGolgi yeast,CYP2C9 act,CYP2C19 inhib,CYP2C9 inh
Cc1cccc(NC(=O)COC(=O)CNC(=O)C2CCCCC2)c1,0.7,-4,1,0.8,25,24
CCCC(=O)Nc1nc2nc(-c3ccccc3)cc(=O)n2[nH]1,1.1,3,-2,0.9,-6,14
Cc1ccccc1-c1noc(N)c1C#N,0.9,2,-5,0.6,7,43
FC(F)(F)c1ccc(N2CCN(c3cc(-c4ccccc4)nc4ncnn34)CC2)nc1,0.6,57*,11,0.5,39,48
COc1ccc(NC(=O)CC2SC(=Nc3ccccc3)NC2=O)c(OC)c1 (configuration not stated),1.1,20,-2,0.6,-8,37
CCOC(=O)c1[nH]c(C)c(C(=O)N2CCOCC2)c1C,1,6,3,1,3,5
COC(=O)c1ccc(CSc2ncnc3c2nnn3-c2ccc(F)cc2)o1,0.9,8,-2,1,9,5
COc1ccc(NC(=O)NCc2ccncc2)cc1,0.7,-1,-3,0.4,31,60*
Cc1nnc(-c2cccc(Br)c2)c2cn(-c3ccccc3)nc12,0.8,21,94*,1,16,4
N#C/C(=C/c1ccc(N2CCOCC2)o1)c1ccc(Cl)cc1,1.1,1,19,1.1,-8,-14
N#Cc1c(NC(=O)Cn2cnc3ccccc3c2=O)oc(-c2ccccc2)c1-c1ccccc1,0.7,-1,14,0.2,34,83*
O=C(CSc1nc(-c2ccccc2)cc(=O)[nH]1)Nc1ccccn1,1.1,8,3,1,-14,4
CCN(CC)S(=O)(=O)c1cc(C(=O)OC)ccc1Cl,0.4,14,2,1,62*,4
CC1CCc2nc3ccc(S(=O)(=O)N4CCC(C(=O)NC5CCCC5)CC4)cc3c(C(=O)O)c2C1 (configuration not stated),0.7,-6,-2,0.4,28,60*
CC1(C)Cc2ccccc2-c2nnc(SCC(=O)N3CCc4ccccc43)n21,0.6,-1,-1,0.5,41,53*
O=C(COC(=O)c1cccc(C(=O)OCC(=O)c2ccc(Br)cc2)n1)c1ccc(Br)cc1,1.1,-11,-1,1.1,-12,-6
CC(O)(CS(=O)(=O)Cc1cccc(C(F)(F)F)c1)C(=O)Nc1cccc(C(F)(F)F)c1 (configuration not stated),0.7,4,-3,0.6,34,44
CSc1nc(NCc2ccco2)c2ccccc2n1,0.4,11,3,0.4,64*,64*
